Measured values: PubChem BioAssay (NCATS)
Results filed as inconclusive are left out. Calls of active or inactive are those of the source. The call rests on the fitted dose curve.

What follows are compounds tested against Cytochrome P450 1A2 (Homo sapiens) (UniProt P05177) (assay: p450-cyp1a2 (AID 410;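 on activity change, negative = inhibition: -100% = full effect of reference inhibitor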)). Conditions: recombinant CYP1A2, luciferin-ME demethylation, luminescence; series mostly up to 25.6 µM.
Experimental: The P450 gene superfamily is involved in metabolism and the clearance of xenobiotics. This assay used human CYP1A2 to measure the demethylation of luciferin 6' methyl ether (Luciferin-ME; Promega-Glo) to luciferin. The luciferin is then measured by luminescence after the addition of a luciferase detection regeant. Luciferin-ME concentration in the assay was equal to its Km for CYP1A2.
NCGC Assay Protocol Summary:
Two uL of enzyme and substrate mix (final concentrations: 20nM CYP1A2, 100uM Luciferin-ME, 100mM KPO4) were dispensed into a white, solid bottom 1536-well microtiter plate. 23nL of compound was transferred by a pin tool. The plate was incubated at room temperature for 10 min. Two uL of an NADPH regeneration solution (Promega supplied reagent) was dispensed and the reaction was allowed to continue for 60 min at room temperature. Then the reaction was stopped by reconstituted detection reagent. After another 20 min of incubation the plate was read on the ViewLux (Perkin Elmer) at 60 sec exposure and 2x2 binning. This protocol was carried out with Promega-Glo reagents and further information can be found at http://www.promega.com/tbs/tb325/tb325.pdf. Data were normalized to the to AC100 inhibition (57 uM furafylline).
Potency means the concentration at half of the fitted maximal effect.

Sequence of Cytochrome P450 1A2 (Homo sapiens) (P05177 whole entry, looked up): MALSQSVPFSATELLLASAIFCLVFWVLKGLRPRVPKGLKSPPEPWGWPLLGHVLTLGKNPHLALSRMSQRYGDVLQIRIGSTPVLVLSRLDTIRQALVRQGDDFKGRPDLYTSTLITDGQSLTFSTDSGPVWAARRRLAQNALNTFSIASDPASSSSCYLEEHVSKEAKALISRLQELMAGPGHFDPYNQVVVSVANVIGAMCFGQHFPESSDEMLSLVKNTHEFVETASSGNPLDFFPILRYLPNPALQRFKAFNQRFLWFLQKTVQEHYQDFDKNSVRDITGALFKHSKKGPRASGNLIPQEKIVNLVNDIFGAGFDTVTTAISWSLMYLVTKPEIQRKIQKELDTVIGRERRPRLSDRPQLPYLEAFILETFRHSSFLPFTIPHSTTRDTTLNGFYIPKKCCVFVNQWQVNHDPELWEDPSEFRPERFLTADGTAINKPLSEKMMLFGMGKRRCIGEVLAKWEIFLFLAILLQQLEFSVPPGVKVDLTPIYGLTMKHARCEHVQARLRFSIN

| SMILES | Potency | activity change, negative = inhibition |
| --- | --- | --- |
| CN(C)CCN(Cc1ccc(Cl)cc1)c1ccccn1 | 12.6 µM (active) | – |
| CN(C)c1ccccc1CN1CCCN(Cc2ccccc2N(C)C)C1c1ccncc1 | inactive | – |
| CCC(=C(CC)c1ccc(O)cc1)c1ccc(O)cc1 | 15.8 µM (active) | – |
| Clc1ccc(COC(Cn2ccnc2)c2ccc(Cl)cc2Cl)c(Cl)c1 (configuration not stated) | 1.26 µM (active) | – |
| Cc1ccc(NC(=O)c2cccc(N(C)C)c2)cc1NC(=O)c1ccc(O)cc1 | 1.26 µM (active) | – |
| C=C1c2cccc(O)c2C(O)=C2C(=O)[C@@]3(O)C(O)=C(C(N)=O)C(=O)[C@@H](N(C)C)[C@@H]3[C@@H](O)[C@H]12 | inactive | – |
| NC(=O)c1nnn(Cc2cc(Cl)c(C(=O)c3ccc(Cl)cc3)c(Cl)c2)c1N | – | -2.2% [at 2.29 µM] (inactive) |
| Cc1cc(NC(=O)Nc2ccc(N(C)C)cc2)c2cc(F)cc(F)c2n1 | 0.126 µM (active) | – |
| CN[C@H]1[C@@H](O[C@@H]2[C@H](O[C@@H]3[C@@H](O)[C@@H](O)[C@@H](N=C(N)N)[C@@H](O)[C@@H]3N=C(N)N)O[C@H](C)[C@@]2(O)C=O)O[C@@H](CO)[C@@H](O)[C@H]1O | inactive | – |
| O=S(=O)(O)c1ccc2cc(N=Nc3cc(S(=O)(=O)O)c4cccnc4c3O)ccc2c1 | – | -18.8% [at 2.29 µM] (inactive) |
| NS(=O)(=O)c1cc(Cl)c(Cl)c(S(N)(=O)=O)c1 | inactive | – |
| NCC1CCC(C(=O)O)CC1 (configuration not stated) | inactive | – |
